Measurements: PubChem BioAssay (NCATS)
Inconclusive results are not listed. The source made the active and inactive calls. Calls come from the whole dose curve; as a rule, active = well fitted curve in the direction sought with a large enough effect; inconclusive = small, poorly fitted or top-dose-only effect, or another doubt; inactive = no such curve, though single readings can be large; an effect the other way counts as inactive or inconclusive.

How the values were obtained:
[1] = qHTS of pediatric cancer cell lines to identify multiple opportunities for drug repurposing: Primary screen for U-2 OS cells (AID 1347096); conditions: U-2 OS viability, CellTiter-Glo luminescence, 48 h; series mostly up to 92.7 µM; note: nearly all actives have a fitted effect of over 50% in size; note: potency is the fitted concentration of half-maximal effect
Procedure, shortened: (§1)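 Cells (500-1,000/well) rested 5 h, then received compounds for 48 h; metabolically active cells were measured by CellTiter-Glo luminescence. Final concentrations spanned up to 46 µM (MIPE, 11-point) or 0.59 nM-46 µM (NPC, 8-point) in primary screens, 11-point in follow-ups.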

[2] = qHTS of pediatric cancer cell lines to identify multiple opportunities for drug repurposing: Primary screen for Saos-2 cells (AID 1347097); conditions: Saos-2 viability, CellTiter-Glo ATP luminescence, 48 h; note: potency is the fitted concentration of half-maximal effect; nearly all actives have a fitted effect of over 40% in size
Procedure, shortened: (§2)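 Quantitative HTS format: each compound titrated (MIPE 11 points from 0.78 nM, NPC 8 points from 0.59 nM) onto cells plated 5 hours earlier. After 48 h at 37 degrees C, CellTiter-Glo luminescence was recorded.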

[3] = qHTS of pediatric cancer cell lines to identify multiple opportunities for drug repurposing: Primary screen for SK-N-SH cells (AID 1347098); conditions: SK-N-SH viability, CellTiter-Glo luminescence, 48 h; series mostly up to 115 µM; note: nearly all actives have a fitted effect of over 65% in size; note: potency is the fitted concentration of half-maximal effect
Procedure, shortened: as §1

[4] = qHTS of pediatric cancer cell lines to identify multiple opportunities for drug repurposing: Primary screen for NB1643 cells (AID 1347099); conditions: NB1643 neuroblastoma viability, CellTiter-Glo luminescence, 48 h; series mostly up to 92.7 µM; note: nearly all actives have a fitted effect of over 50% in size; note: potency is the fitted concentration of half-maximal effect
Procedure, shortened: as §2

[5] = qHTS of pediatric cancer cell lines to identify multiple opportunities for drug repurposing: Primary screen for BT-12 cells (AID 1347101); conditions: BT-12 viability, CellTiter-Glo luminescence, 48 h; series mostly up to 116 µM; note: nearly all actives have a fitted effect of over 25% in size; note: potency is the fitted concentration of half-maximal effect
Procedure, shortened: as §1

[6] = qHTS of pediatric cancer cell lines to identify multiple opportunities for drug repurposing: Primary screen for Rh18 cells (AID 1347102); conditions: Rh18 rhabdomyosarcoma viability, CellTiter-Glo luminescence, 48 h; series mostly up to 92.7 µM; note: nearly all actives have a fitted effect of over 65% in size; note: potency is the fitted concentration of half-maximal effect
Procedure, shortened: as §1

[7] = qHTS of pediatric cancer cell lines to identify multiple opportunities for drug repurposing: Primary screen for OHS-50 cells (AID 1347103); conditions: OHS-50 osteosarcoma viability, CellTiter-Glo luminescence, 48 h; series mostly up to 116 µM; note: nearly all actives have a fitted effect of over 40% in size; note: potency is the fitted concentration of half-maximal effect
Procedure, shortened: as §1

[8] = qHTS of pediatric cancer cell lines to identify multiple opportunities for drug repurposing: Primary screen for RD cells (AID 1347104); conditions: RD rhabdomyosarcoma viability, CellTiter-Glo luminescence, 48 h; series mostly up to 92.7 µM; note: nearly all actives have a fitted effect of over 55% in size; note: potency is the fitted concentration of half-maximal effect
Procedure, shortened: as §2

[9] = qHTS of pediatric cancer cell lines to identify multiple opportunities for drug repurposing: Primary screen for MG 63 (6-TG R) cells (AID 1347105); conditions: MG 63 (6-TG R) viability, CellTiter-Glo, 48 h; series mostly up to 92.7 µM; note: nearly all actives have a fitted effect of over 50% in size; note: potency is the fitted concentration of half-maximal effect
Procedure, shortened: as §2

[10] = qHTS of pediatric cancer cell lines to identify multiple opportunities for drug repurposing: Primary screen for control Hh wild type fibroblast cells (AID 1347106); conditions: Hh wild-type fibroblast viability, CellTiter-Glo luminescence, 48 h; series mostly up to 92.7 µM;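 note: a drop in luminescence marks cytotoxicity and a rise apparent proliferation; nearly all actives have a fitted effect of over 55% in size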
Procedure, shortened: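 Viability after 48 h compound treatment at 37C, 500-1,000 cells/well, read as ATP luminescence with CellTiter-Glo. Primary screens used 11-point (MIPE, 0.78 nM-46 µM) or 8-point (NPC, 0.59 nM-46 µM) final concentrations; follow-up screens used 11-point dilutions.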

[11] = qHTS of pediatric cancer cell lines to identify multiple opportunities for drug repurposing: Primary screen for Rh30 cells (AID 1347107); conditions: Rh30 rhabdomyosarcoma viability, CellTiter-Glo luminescence, 48 h; series mostly up to 92.7 µM; note: nearly all actives have a fitted effect of over 75% in size; note: potency is the fitted concentration of half-maximal effect
Procedure, shortened: as §1

[12] = qHTS of pediatric cancer cell lines to identify multiple opportunities for drug repurposing: Primary screen for Rh41 cells (AID 1347108); conditions: Rh41 rhabdomyosarcoma viability, CellTiter-Glo luminescence, 48 h; series mostly up to 92.7 µM; note: nearly all actives have a fitted effect of over 70% in size; note: potency is the fitted concentration of half-maximal effect
Procedure, shortened: as §2

[13] = qHTS of pediatric cancer cell lines to identify multiple opportunities for drug repurposing: Confirmatory screen for NB1643 cells (AID 1347109); conditions: NB1643 neuroblastoma cell viability; note: potency is the fitted concentration of half-maximal effect; nearly all actives have a fitted effect of over 45% in size
Procedure, shortened: as §1

[14] = qHTS of pediatric cancer cell lines to identify multiple opportunities for drug repurposing: Confirmatory screen for A673 cells (AID 1347110); conditions: A673 Ewing sarcoma cell viability;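 note: potency is the fitted concentration of half-maximal effect; cells exposed to compound for 48 h before the viability read; nearly all actives have a fitted effect of over 65% in size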
Procedure, shortened: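 Forty-eight-hour viability assay. Follow-up compounds ran at 11-point dilutions; positive control bortezomib at 2.3 uM final, neutral control DMSO.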

[15] = qHTS of pediatric cancer cell lines to identify multiple opportunities for drug repurposing: Confirmatory screen for SK-N-MC cells (AID 1347111); conditions: SK-N-MC cell viability;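 note: potency is the fitted concentration of half-maximal effect; cells exposed to compound for 48 h before the readout; nearly all actives have a fitted effect of over 70% in size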
Procedure, shortened: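 Seed 500-1,000 cells/well; rest 5 h at 37 degrees C. Pin-transfer compounds, 11-point titration. Incubate 48 h. Add CellTiter-Glo, 15 min RT, read luminescence.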

[16] = qHTS of pediatric cancer cell lines to identify multiple opportunities for drug repurposing: Confirmatory screen for BT-12 cells (AID 1347112); conditions: BT-12 rhabdoid tumor cells, viability; note: potency is the fitted concentration of half-maximal effect; nearly all actives have a fitted effect of over 55% in size
Procedure, shortened: as §1

[17] = qHTS of pediatric cancer cell lines to identify multiple opportunities for drug repurposing: Confirmatory screen for LAN-5 cells (AID 1347113); conditions: LAN-5 neuroblastoma cell viability; note: potency is the fitted concentration of half-maximal effect; nearly all actives have a fitted effect of over 65% in size
Procedure, shortened: as §1

[18] = qHTS of pediatric cancer cell lines to identify multiple opportunities for drug repurposing: Confirmatory screen for DAOY cells (AID 1347114); conditions: DAOY medulloblastoma cells viability, cytotoxicity qHTS
Procedure, shortened: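 Viability measured as metabolically active cells via CellTiter-Glo luminescence following 48 hours of compound exposure, 11-point dilutions in confirmatory testing. 500-1,000 cells/well plated 5 hours before dosing; controls were DMSO and 2.3 µM bortezomib.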

[19] = qHTS of pediatric cancer cell lines to identify multiple opportunities for drug repurposing: Confirmatory screen for NB-EBc1 cells (AID 1347115); conditions: NB-EBc1 neuroblastoma cells, viability (cytotoxicity);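 note: potency is the fitted concentration of half-maximal effect; cells exposed to compound for 48 h before the viability read; nearly all actives have a fitted effect of over 45% in size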
Procedure, shortened: as §1

[20] = qHTS of pediatric cancer cell lines to identify multiple opportunities for drug repurposing: Primary screen for LAN-5 cells (AID 1347100); conditions: LAN-5 neuroblastoma viability, CellTiter-Glo luminescence, 48 h; series mostly up to 92.7 µM
Procedure, shortened: as §1

Compound | Potency [1] | Potency [2] | Potency [3] | Potency [4] | Potency [5] | Potency [6] | Potency [7] | Potency [8] | Potency [9] | outcome [10] | Potency [11] | Potency [12] | Potency [13] | Potency [14] | Potency [15] | Potency [16] | Potency [17] | Potency [18] | Potency [19] | outcome [20]
C[CH2][Hg][S]c1ccccc1C(=O)O | 6.68 µM (active) | 0.841 µM (active) | 3.07 µM (active) | 2.37 µM (active) | 3.47 µM (active) | 4.73 µM (active) | 3.89 µM (active) | 4.73 µM (active) | 2.66 µM (active) | inactive | 2.66 µM (active) | 2.37 µM (active) | 2.93 µM (active) | 7.37 µM (active) | 2.93 µM (active) | 6.57 µM (active) | 4.65 µM (active) | 3.29 µM (active) | 7.37 µM (active) | 
CCCSP(=O)(OCC)SCCC | inactive |  | inactive | inactive | inactive | inactive | inactive | inactive | inactive | inactive | inactive | inactive |  |  |  |  |  |  |  | inactive
